# TSG101-PTAP inh: blocks PTAP/TSG101 interaction to inhibit HIV-1 budding; Q99816; 340,000 tested, under 10 active; Potency, µM (titrated, usually from 115 µM), without a hit: at the top dose activity change, negative = inhibition, hits mostly inhibitors; Fluorescence polarization, FITC-PTAP peptide / Tsg101 binding; active = well fitted inhibition curve with a large enough effect in the main read-out, with a control signal flat, not every such curve was filed as active; inconclusive = small, poorly fitted or top-dose-only effect, or effect the other way, or a change in a side signal; inactive = no such curve, though single readings can be large or run the other way; also: % of control where 0% means no effect
# Target sequence (Q99816 whole entry, looked up): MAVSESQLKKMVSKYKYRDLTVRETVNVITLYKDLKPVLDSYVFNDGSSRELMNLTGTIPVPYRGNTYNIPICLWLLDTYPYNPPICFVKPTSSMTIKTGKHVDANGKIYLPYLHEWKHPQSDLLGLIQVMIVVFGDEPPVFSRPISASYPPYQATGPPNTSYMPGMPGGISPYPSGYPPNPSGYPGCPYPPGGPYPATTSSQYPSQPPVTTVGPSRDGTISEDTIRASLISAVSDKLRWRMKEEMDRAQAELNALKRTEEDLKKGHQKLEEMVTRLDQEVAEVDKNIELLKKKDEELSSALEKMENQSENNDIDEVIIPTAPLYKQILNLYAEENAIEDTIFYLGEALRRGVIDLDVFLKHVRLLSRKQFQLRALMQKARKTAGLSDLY
#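 Compounds were pin-transferred onto Tsg101 binding domain (10 uM final) in HEPES pH 7.5 buffer, then FITC-PTAP peptide was added at 50 nM final. After 20 min at RT, polarization reported peptide displacement across a qHTS concentration series.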
# aSyn rescue: rescues yeast growth from alpha-synuclein toxicity; Potency, µM (doses to about 46.1 µM), without a hit: at the top dose growth rescue (activation), actives largely listed as activators; AID 652106; Yeast expressing alpha-synuclein, growth rescue, BacTiter-Glo, 24 h; actives 0.14% (n = 370,000); also: % of control where 0% means no effect; nearly all actives have a fitted effect of over 65% in size
#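 Screening used galactose-induced yeast with toxic alpha-synuclein levels, exposed to compound for 24 hr at 30 deg C. Cell growth, read with BacTiter-Glo luminescence, gave the measured signal.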
# TDP43 rescue: inhibitors of TDP-43 toxicity in yeast; TDP-43 expressing yeast growth rescue, BacTiter-Glo, 24 h; Potency, µM (doses to about 46.1 µM), for inactives: at the top dose growth rescue (activation), usual class: activators; actives 1.8% (n = 410,000); AID 652104; also: % of control where 0% means no effect; nearly all actives have a fitted effect of over 50% in size
#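 Luminescence from BacTiter-Glo reports growth of TDP-43-expressing yeast after 24 hr at 30 deg C with compound. Cells were raffinose-pregrown to mid-log, then seeded in galactose medium at OD600=0.02.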
# FUS suppressor: FUS proteinopathy suppression in yeast; Potency, µM (doses to about 76.6 µM), actives largely listed as activators; actives 0.24% (n = 390,000); S. cerevisiae FUS-expressing, growth rescue, OD600, 24 h;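 also: plate controls were DMSO vehicle for no effect and reference control for full effect; nearly all actives have a fitted effect of over 55% in size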
#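 Yeast expressing FUS under galactose induction, OD 0.005 in 2% galactose medium; compounds in a dilution series, 24 h at 30C. Growth rescue by absorbance at 600 nm; CP55940 positive control, DMSO negative.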
# Abeta yeast res: restores growth of yeast expressing A-beta42 peptide. yeast expressing A-beta42, growth rescue, OD600, 48 h; response scale: 0% DMSO, 100% iron-clioquinol control. Potency, µM (doses to about 46.1 µM), most hits filed as activators. actives 0.063% (n = 410,000); also: nearly all actives have a fitted effect of over 55% in size
#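 Yeast growth medium received pinned compounds, then yeast cells expressing toxic A-beta were added; plates incubated at 30 C for 48 hr. Growth read as absorbance at 600 nm, normalized to DMSO and equimolar FeCl3 plus clioquinol controls.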
# * = called active by the depositor; i = inactive; ? = inconclusive; . = no result given; [ ] = another dose, or the depositor's remark. Shown are actives, neighbours in structure and some others; about 2.1% of the full set was active somewhere. Unless noted, calls follow the shape of the dose curve; as a rule, active = well fitted curve in the direction sought with a large enough effect; inconclusive = small, poorly fitted or top-dose-only effect, or another doubt; inactive = no such curve, though single readings can be large; an effect the other way counts as inactive or inconclusive. Potency is read from the fitted curve at half-maximal effect.
SMILES,TSG101-PTAP inh,aSyn rescue,TDP43 rescue,FUS suppressor,Abeta yeast res
NC(=O)[C@H](Cc1cc2ccccc2s1)NC(=O)[C@@H]1CC2(CC(c3cccc(NC(=O)[C@@H]4CCC(=O)N4)c3)=NO2)CN1C(=O)/C=C/Sc1ccccc1 (some centres not stated),1%,2%,0%,28µM*,i
CC(=O)Nc1ccc(-c2csc(Nc3ccc(Cl)cn3)n2)cc1,2%,-17%,9%,i,i
Cc1ccc2occ(CC(=O)Nc3c(C)cccc3C)c2c1,.,.,13µM*,i,i
CCc1ccc(N2CC(c3nnc(NC(=O)c4ccco4)s3)CC2=O)cc1 (configuration not stated),.,.,0%[9.22 µM],i,i
CN1C(=S)N(c2cccnc2)C(=O)/C1=C\c1ccc(C(C)(C)C)cc1,-5%,?,16µM*,i,i
Clc1ccc(-c2csc3ncnc(Cl)c23)cc1,0%,-7%,0%,i,i
Cc1cc(C)c(NC(=O)CS)c(Cl)c1,-2%,-1%,14%,i,i
COC(=O)c1ccc(CSc2nnc3ccc4ccccc4n23)cc1,.,.,35µM*,i,i
Cn1c(-c2c(N)n(C3CCCC3)c3nc4ccccc4nc23)nc2ccccc21,-5%,-9%,13µM*,?,i
O=C(Nc1ccc(Cl)cc1)c1cc2c(cc1O)[nH]c1ccccc12,-2%,-13%,4µM*,i,i
O=C(Nc1ccc(Oc2ccccc2)cc1)C1CCN(c2ncccn2)CC1,-3%,0%,0%,i,i
COc1ccc(-c2csc(NC(=O)CSCc3c(C)noc3C)n2)c(OC)c1,0%,6%,16µM*,i,i
Cc1ccc(CNS(=O)(=O)c2ccc(Br)s2)cc1,0%,14%,?,i,i
O=C(N/N=C/c1ccc(N2CCOCC2)cc1)c1ccccc1OCCOc1ccccc1,20%,4%,25µM*,i,i
COc1ccccc1CNS(=O)(=O)c1ccc(Cl)s1,-4%,16%,13µM*,i,i
c1cc(SC2CCCCC2)cc(-c2nc3cnccn3c2NC2CCCCC2)c1,16%,-30%,22µM*,i,i
CC(=O)Oc1ccc(Cn2c(C)c(C(=O)NC3CC3)sc2=O)cc1,.,-7%,-15%,i,i
O=C(O)c1ccc(C=C(c2nc3ccccc3s2)c2nc3ccccc3s2)cc1,0%,12%,-16%,i,i
Cc1cc(NC(=O)c2ccc(Br)cc2)nc(C)n1,0%,-2%,16µM*,i,i
CCOCCn1ccc2c(OCC(=O)Nc3ccc(OC(F)(F)F)cc3)cccc2c1=O,.,.,8%,i,i
c1ccc(Cn2c(-c3cncs3)nc3ccccc32)cc1,-2%,-11%,7.9µM*,i,i
Cc1ccc(NC(=O)Cn2c(=O)n(-c3ccc(Cl)c(Cl)c3)c(=O)c3c(C)c(C)sc32)c(C)c1,.,.,6%,i,i
COc1cccc(/C=N/NC(=O)C[n+]2ccccc2)c1OC,1%,16%,-13%,i,i
COc1ccc(NS(=O)(=O)c2ccc(NS(C)(=O)=O)cc2)cc1,-10%,-8%,0%,i,i
CCOc1cccc(/C=C(/C#N)c2nc3ccccc3[nH]2)c1OCC(=O)O,-4%,-1%,13%,i,i
SMILES,TSG101-PTAP inh,aSyn rescue,TDP43 rescue,FUS suppressor,Abeta yeast res
O=C(c1ccc2nc(-c3ccccc3)c(-c3ccccc3)nc2c1)N1CCCCC1,-5%,-1%,35µM*,i,i
CCCS(=O)(=O)NCCc1cc2c(C)ccc(C)c2[nH]c1=O,-4%,2%,4.5µM*,i,i
COc1cc(-c2cc(=O)c3c(O)c(OC)c(OC)c(OC)c3o2)cc(OC)c1OC,-1%,25µM*,6%,i,i
Cc1ccc(N=Cc2ccc[nH]2)c(O)c1,0%,-2%,-23%,35µM*,i
CCc1cc(SC#N)cc(C)c1N,-3%,-2%,18µM*,i,i
Cn1c(-c2c(N)n(CCc3ccccc3)c3nc4ccccc4nc23)nc2ccccc21,-3%,-17%,7%,?,i
Cc1cccc(CN2C(=O)[C@H]3Cc4c([nH]c5ccccc45)C(C)(C)N3C2=O)c1,1%,.,.,?,?

# Screening data deposited in PubChem BioAssay by National Center for Advancing Translational Sciences (NCATS).
